# HSP90 inh – blocks HSP90-mediated luciferase refolding in reticulocyte lysate; Rabbit reticulocyte lysate, luciferase refolding luminescence, 3 h; inhibition, % at 5.6 µM; actives 0.91% (n = 290,000); AID 1789;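 active = inhibition above the screen-wide mean plus 3 SD, computed separately per campaign, cut at about 16% in these data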;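 note: inhibitors lower the luminescence because luciferase stays unfolded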
# GAA850 FXN act – activators of GAA850 frataxin (FXN) promoter. HEK293 lucGAA850 FXN promoter luciferase reporter, 24 h; percent of 10 µM SAHA response. activation, % at 6 µM. actives 0.56% (n = 360,000). AID 540364;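 active = activation above the average of all compounds screened plus 3 SD, cutoff fixed separately per campaign, cut at about 7.5% in these data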
# HSF1 inhib – HSF1 inhibition. NIH3T3-HGL HSE-luciferase, MG132-induced, luminescence 8 h; stronger effect = lower value. activity change, negative = inhibition, % at 7.5 µM (by protocol). actives 0.77% (n = 300,000);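 active = more than half of replicate wells show activity change below -50%, luminescence cut by over half; inconclusive = some wells, but at most half, below -50%; inactive = no replicate well below -50%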;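 note: luciferase reports HSF-1 transcriptional activity via heat shock element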
# SMARCA2 act – increases SMARCA2 function in MMTV reporter cells. actives 1% (n = 370,000). MG213 cells, MMTV-luciferase reporter, dexamethasone, overnight. activation, % at 9.1 µM; in the data active = activation above about 7.8%
# AI-2 QS mod – modulates the Vibrio harveyi AI-2 quorum sensing system; Vibrio harveyi JMH597 AI-2 luminescence/OD600 ratio, 9 h; stronger effect = lower value; strain lacks LuxN and CqsS sensors; 0 = neutral-control median; actives 0.4% (n = 300,000); activity change, % at 7.5 µM; in the data active = activity change below about -75%, passing the limit was not always enough; inconclusive = no clear call, values can overlap the other calls;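 note: luminescence divided by OD600 gain over 9 h not by final OD600 alone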
# PG9 binder – binds the HIV-1 gp120 antibody PG9; TR-FRET gp120-PG9 antibody binding; inhibition, % at 6.7 µM; actives 0.43% (n = 360,000); AID 624416; in the data active = inhibition above about 8.5%
# JMH597 growth – retest: inhibitors of Vibrio harveyi JMH597 growth. shares compounds with AI-2 QS mod. AID 2726. growth inhibition, % at 7.5 µM. OD600 absorbance, 9 h; lacks LuxN and CqsS sensors. actives 1% (n = 750);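 active = every replicate shows growth inhibition above 50%; inconclusive = at least half, but not all, replicates pass that cutoff; inactive = fewer than half of replicates pass it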
# BB721 const-QS lum – retest counter-screen: lowers luminescence of constitutive-QS Vibrio harveyi BB721. shares compounds with AI-2 QS mod. 9 h. inhibition, % at 7.5 µM. actives 95% (n = 750);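 active = inhibition above about 80% in every replicate, not just on average, limit read from the data; inconclusive = at least half of replicates past the limit, but not all; inactive = fewer than half of replicates past the limit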
# BB721 growth rt – retest: inhibitors of Vibrio harveyi BB721 growth; shares compounds with AI-2 QS mod; OD600 absorbance, 9 h; growth inhibition, % at 7.5 µM; actives 3% (n = 750);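 active = every replicate shows growth inhibition above 50%; inconclusive = at least half but not all replicates above 50% inhibition; inactive = under half of replicates above 50% inhibition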
# JMH597 AI-2 mod – Vibrio harveyi AI-2 signaling luminescence modulation – JMH597 strain, confirmation. inhibition, % at 7.5 µM. actives 97% (n = 750). shares compounds with AI-2 QS mod. AID 2736. Vibrio harveyi JMH597 AI-2 quorum sensing luminescence, 9 h; luxN and CqsS knockout, AI-2 only;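 active = every replicate shows more than 75% inhibition of signal versus neutral control wells; inconclusive = half to three quarters of replicates exceed 75% inhibition; inactive = fewer than half of replicates exceed 75% inhibition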
# GAA30 FXN cntr – GAA30 FXN promoter activation counter-screen; shares compounds with GAA850 FXN act; HEK293 lucGAA30 FXN promoter luciferase, 24 h; DMSO = 0%, 5 µM ipriflavone = 100%; activation, % at 6 µM; actives 66% (n = 1,900); AID 588350;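 active = mean activation above the mean of solvent-only control wells plus 3 SD, cut at about 22% in these data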;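 note: counterscreen of GAA850 promoter hits where activity marks nonselective or luminescence artifacts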
# GAA850 confirm – GAA850 FXN promoter activation confirmation. actives 86% (n = 1,900). shares compounds with GAA850 FXN act. HEK293 lucGAA850 FXN promoter luciferase reporter, 24 h; 100% = activation by SAHA. activation, % at 6 µM;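 active = mean activation above a set limit taken from the primary screen, cut at about 8% in these data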
# SMARCA2 conf – confirmation of SMARCA2 (BRM) function activators; shares compounds with SMARCA2 act; MG213 cells, MMTV-luciferase with dexamethasone, luminescence, overnight; MG213 cells expressing E1A, Rb sequestered; DMSO wells 0%, reference activator 100%; activation, % at 9.1 µM; actives 30% (n = 3,500);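 active = activation above its plate's cutoff, the mean activation of tested wells plus 3 SD, cut at about 7.9% in these data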
# VP16 Luc act – activates GAL4-VP16 luciferase, flagging SMARCA2 activator hits; shares compounds with SMARCA2 act; HEK293 GAL4-VP16 pG5luc reporter, luciferase luminescence; scaled: DMSO wells 0%, SAHA wells 100%; activation, % at 9.1 µM; actives 41% (n = 3,500);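 active = activation above the solvent-only control well mean plus 3 SD, averaged across control plates, cut at about 5.2% in these data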
# Hits are given with their value; i = inactive; ? = inconclusive; nt = not tested or not shown. Only some compounds are listed: those with a hit (about 3.4% of all), similar ones and a draw of the others.
SMILES,HSP90 inh,GAA850 FXN act,HSF1 inhib,SMARCA2 act,AI-2 QS mod,PG9 binder,JMH597 growth,BB721 const-QS lum,BB721 growth rt,JMH597 AI-2 mod,others
Cc1ccc(NC(=O)CCC(=O)c2cccs2)c(O)c1,i,i,i,10,-82,i,i,93,i,95,SMARCA2 conf=i;VP16 Luc act=i
O=C(NCCc1c[nH]c2ccccc12)c1ccc2c(c1)OCO2,i,i,i,9.7,-85,i,i,93,i,97,SMARCA2 conf=13;VP16 Luc act=8.1
O=C(O)COc1ccccc1/C=C1\C(=O)Nc2ccc(Br)cc21,i,i,i,i,i,i,nt,nt,nt,nt,
CCOc1cc(/C=N/NC(=O)CNc2cccc(C)c2)ccc1OC(=O)c1ccccc1,i,i,i,i,i,i,nt,nt,nt,nt,
Cc1ccc(C(=O)OCC(=O)c2ccccc2)cc1,i,i,i,i,i,i,nt,nt,nt,nt,
COc1ccc(NCc2cc(=O)oc3cc(NC(C)=O)ccc23)cc1,i,i,i,i,-81,i,i,88,i,93,
O=C(O)c1ccc(N/N=C/C=C/c2ccccc2)cc1,i,i,i,8.0,-84,i,i,98,63,98,SMARCA2 conf=i;VP16 Luc act=17
O=C(NCC1CCCO1)C(c1ccncc1)N(Cc1cccs1)C(=O)Cn1nnc(-c2ccc(F)cc2)n1 (stereo not drawn),i,i,i,i,i,i,nt,nt,nt,nt,
Cc1ccc(CN(C)C(=O)CCc2nc3sc4c(c3c(=O)[nH]2)CCCC4)o1,i,i,i,i,i,i,nt,nt,nt,nt,
O=C(NCc1ccc2c(c1)CCO2)Nc1ccccc1,i,i,i,8.7,-83,i,i,96,i,96,SMARCA2 conf=i;VP16 Luc act=5.2
COC(=O)c1ccc2nc(-c3ccc(Cl)cc3)c(Cc3ccsc3)n2c1,nt,nt,nt,i,nt,i,nt,nt,nt,nt,
Cc1cc(Br)cn2c(Cc3ccccc3C(F)(F)F)c(-c3cccc(Cl)c3)nc12,nt,nt,nt,i,nt,i,nt,nt,nt,nt,
CCOC(=O)c1cccc(NC(=S)NCc2ccc(C)cc2)c1,i,i,nt,8.0,-85,i,i,89,i,91,SMARCA2 conf=i;VP16 Luc act=i
OC12CCCCC1C(c1ccc3c(c1)OCO3)N(Cc1cccc(F)c1)CC2 (stereo not drawn),i,12,i,i,i,i,nt,nt,nt,nt,GAA30 FXN cntr=i;GAA850 confirm=13
O=C(CCNC(=O)c1ccc(Br)cc1)NCc1ccccc1F,nt,i,i,i,nt,i,nt,nt,nt,nt,
CCc1ccc(Cn2c(=O)n(Cc3ccc(C(=O)NCCCOC)cc3)c(=O)c3ccccc32)cc1,nt,nt,nt,i,nt,nt,nt,nt,nt,nt,
O=C(Nc1nnc(SCC(=O)N2CCCc3ccccc32)s1)c1ccc2ccccc2c1,i,i,i,i,i,i,nt,nt,nt,nt,
COc1cc2nc(=S)n3[nH]c(COc4ccccc4C)nc3c2cc1OC,i,i,i,i,i,i,nt,nt,nt,nt,
Cc1ccc2nc(NC(=O)COC(=O)c3ccco3)sc2c1,i,i,i,9.8,-92,i,i,98,i,99,SMARCA2 conf=i;VP16 Luc act=i
Cc1ccc(OCCC(=O)Nc2ccc(F)c(Cl)c2)cc1,i,i,i,i,-78.1,i,i,i,i,?,
O=C(NCCN1CCCCCC1)c1ccc(CS(=O)(=O)c2ccc(Br)cc2)o1,i,i,i,nt,i,nt,nt,nt,nt,nt,
c1ccc2c(c1)oc1c(NCc3ccc4c(c3)OCO4)ncnc12,i,i,i,nt,-88,nt,i,93,i,97,
Cc1ccc(O)c(N/C=C/C(=O)c2ccc(F)cc2)c1,i,11,i,i,?,i,i,86,i,89,GAA30 FXN cntr=i;GAA850 confirm=25
CC(/C=C/c1ccco1)=N/NC(=O)OC(C)(C)C,i,8.8,i,i,i,i,nt,nt,nt,nt,GAA30 FXN cntr=68;GAA850 confirm=27
C(=C\c1nc(-c2cccnc2)no1)/c1ccccc1,i,8.7,i,i,-95,i,i,98,i,99,GAA30 FXN cntr=124;GAA850 confirm=43
SMILES,HSP90 inh,GAA850 FXN act,HSF1 inhib,SMARCA2 act,AI-2 QS mod,PG9 binder,JMH597 growth,BB721 const-QS lum,BB721 growth rt,JMH597 AI-2 mod,others
COC(=O)c1ccc(C)c(NC(=O)Cn2cnc3ccccc3c2=O)c1,i,i,i,i,-86,i,i,94,i,96,
CCS(=O)(=O)N1Cc2ccccc2CC1C(=O)Nc1nccs1 (stereo not drawn),i,8.2,i,i,i,i,nt,nt,nt,nt,GAA30 FXN cntr=108.8;GAA850 confirm=38.3
O=C(NCC1CCCO1)c1cc(-c2ccc(F)cc2)no1 (stereo not drawn),i,11,i,i,i,i,nt,nt,nt,nt,GAA30 FXN cntr=85;GAA850 confirm=31
Nc1ccn([C@@H]2O[C@H](C(=O)N[C@H](Cc3ccccc3)C(=O)NCC(F)(F)F)[C@@H](O)[C@H]2O)c(=O)n1,nt,nt,nt,i,nt,i,nt,nt,nt,nt,
CC(=O)N(C)C[C@@H]1Oc2cc(Br)ccc2S(=O)(=O)N([C@H](C)CO)C[C@@H]1C,nt,nt,nt,i,nt,i,nt,nt,nt,nt,
N#CCSc1nc(N)c(C#N)c(C2CCCCC2)c1C#N,i,10.7,i,i,i,i,nt,nt,nt,nt,GAA30 FXN cntr=i;GAA850 confirm=18.9
O=C(c1cc(COc2c(F)cccc2F)on1)N1CCc2ccccc2C1,i,i,i,i,?,i,i,87,i,91,
Cc1ccc2c(c1)N(CC(=O)NCCCN1C(C)CCCC1C)C(=O)c1cccnc1O2 (stereo not drawn),i,i,i,i,i,i,nt,nt,nt,nt,
COc1ccc(CNS(=O)(=O)c2cc(Cl)ccc2N2CC[C@@H](O)C2)cc1,nt,nt,nt,i,nt,i,nt,nt,nt,nt,
COC(=O)[C@]12C[C@H](CC(=O)NCCc3ccccc3OC)C(=O)N(Cc3ccc(Cl)cc3Cl)C1=C[C@H](COCc1ccccc1)O[C@@H]2C,nt,nt,nt,i,nt,nt,nt,nt,nt,nt,
COC(=O)[C@]12C[C@H](CC(=O)NCc3ccc(C)o3)C(=O)N(Cc3ccc(Cl)cc3Cl)C1=C[C@H](C(C)C)O[C@@H]2C1CC1,nt,nt,nt,i,nt,nt,nt,nt,nt,nt,

# From PubChem
